Tests used:
Assay in all cases: log2 ratio of Biotin-Ahx-Ub-VS probe labelling (fragment/DMSO); higher = less target engagement (more negative = stronger competition), active = hit call of the paper (q ≤ 0.05, log2 ratio ≤ -1)
Details in all cases: compound concentration: 200 uM; treatment time: 3 h
USP19 = biological target: T1, USP19 (UniProt O94966)
T1 sequence (whole entry): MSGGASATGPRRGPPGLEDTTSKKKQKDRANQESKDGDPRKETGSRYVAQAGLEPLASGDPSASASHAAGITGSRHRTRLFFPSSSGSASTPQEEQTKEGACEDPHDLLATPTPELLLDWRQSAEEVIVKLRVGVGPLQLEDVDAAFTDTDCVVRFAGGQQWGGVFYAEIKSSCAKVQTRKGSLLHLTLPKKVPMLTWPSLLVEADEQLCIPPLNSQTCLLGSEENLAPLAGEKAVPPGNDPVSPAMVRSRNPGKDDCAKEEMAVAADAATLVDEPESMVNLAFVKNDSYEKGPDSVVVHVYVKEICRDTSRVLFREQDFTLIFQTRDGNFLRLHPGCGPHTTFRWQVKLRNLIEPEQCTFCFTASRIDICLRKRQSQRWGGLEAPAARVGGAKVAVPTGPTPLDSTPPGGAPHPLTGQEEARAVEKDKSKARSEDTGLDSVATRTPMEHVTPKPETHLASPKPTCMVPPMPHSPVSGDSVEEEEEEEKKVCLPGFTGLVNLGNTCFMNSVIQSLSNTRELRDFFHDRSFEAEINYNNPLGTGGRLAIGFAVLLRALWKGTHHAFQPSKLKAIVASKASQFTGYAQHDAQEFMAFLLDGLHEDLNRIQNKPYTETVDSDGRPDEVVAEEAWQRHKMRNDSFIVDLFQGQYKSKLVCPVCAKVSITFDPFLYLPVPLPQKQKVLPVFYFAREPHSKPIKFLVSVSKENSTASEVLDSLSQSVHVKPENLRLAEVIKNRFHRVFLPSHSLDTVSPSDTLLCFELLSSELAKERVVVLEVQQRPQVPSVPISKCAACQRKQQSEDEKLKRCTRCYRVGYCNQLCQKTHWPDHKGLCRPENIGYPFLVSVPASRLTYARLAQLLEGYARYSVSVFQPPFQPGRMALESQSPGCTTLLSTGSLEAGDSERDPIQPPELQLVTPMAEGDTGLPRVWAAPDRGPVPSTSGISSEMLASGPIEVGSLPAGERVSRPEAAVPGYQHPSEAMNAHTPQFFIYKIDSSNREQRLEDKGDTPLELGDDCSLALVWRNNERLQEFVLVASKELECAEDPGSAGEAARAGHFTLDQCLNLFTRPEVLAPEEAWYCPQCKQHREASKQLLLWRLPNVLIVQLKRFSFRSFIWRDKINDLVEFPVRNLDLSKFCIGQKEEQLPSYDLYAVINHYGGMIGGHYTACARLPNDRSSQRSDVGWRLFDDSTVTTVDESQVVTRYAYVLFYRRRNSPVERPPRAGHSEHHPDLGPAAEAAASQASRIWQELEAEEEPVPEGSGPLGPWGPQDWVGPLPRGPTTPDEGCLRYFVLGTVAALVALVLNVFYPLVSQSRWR
Method in brief: (§1)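 HEK293T lysate, 495 µg per sample in Tris/CHAPS/IGEPAL buffer with protease inhibitors, was treated in triplicate with fragment at 200 µM or vehicle for 3 h and then with Biotin-Ahx-Ub-VS at 0.5 µM final for 1 h. Labelled DUBs were NeutrAvidin-enriched, digested with LysC and trypsin, and run by diaPASEF LC-MS/MS. Spectronaut label-free quantities were global-median-normalised, and values are average log2 fragment/vehicle ratios by unpaired t-test on proteins with ≥2 unique peptides.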

USP24 = USP24 (UniProt Q9UPU5)
Method in brief: as §1

USP25 = biological target: T2, USP25 (UniProt Q9UHP3)
T2 sequence (whole entry): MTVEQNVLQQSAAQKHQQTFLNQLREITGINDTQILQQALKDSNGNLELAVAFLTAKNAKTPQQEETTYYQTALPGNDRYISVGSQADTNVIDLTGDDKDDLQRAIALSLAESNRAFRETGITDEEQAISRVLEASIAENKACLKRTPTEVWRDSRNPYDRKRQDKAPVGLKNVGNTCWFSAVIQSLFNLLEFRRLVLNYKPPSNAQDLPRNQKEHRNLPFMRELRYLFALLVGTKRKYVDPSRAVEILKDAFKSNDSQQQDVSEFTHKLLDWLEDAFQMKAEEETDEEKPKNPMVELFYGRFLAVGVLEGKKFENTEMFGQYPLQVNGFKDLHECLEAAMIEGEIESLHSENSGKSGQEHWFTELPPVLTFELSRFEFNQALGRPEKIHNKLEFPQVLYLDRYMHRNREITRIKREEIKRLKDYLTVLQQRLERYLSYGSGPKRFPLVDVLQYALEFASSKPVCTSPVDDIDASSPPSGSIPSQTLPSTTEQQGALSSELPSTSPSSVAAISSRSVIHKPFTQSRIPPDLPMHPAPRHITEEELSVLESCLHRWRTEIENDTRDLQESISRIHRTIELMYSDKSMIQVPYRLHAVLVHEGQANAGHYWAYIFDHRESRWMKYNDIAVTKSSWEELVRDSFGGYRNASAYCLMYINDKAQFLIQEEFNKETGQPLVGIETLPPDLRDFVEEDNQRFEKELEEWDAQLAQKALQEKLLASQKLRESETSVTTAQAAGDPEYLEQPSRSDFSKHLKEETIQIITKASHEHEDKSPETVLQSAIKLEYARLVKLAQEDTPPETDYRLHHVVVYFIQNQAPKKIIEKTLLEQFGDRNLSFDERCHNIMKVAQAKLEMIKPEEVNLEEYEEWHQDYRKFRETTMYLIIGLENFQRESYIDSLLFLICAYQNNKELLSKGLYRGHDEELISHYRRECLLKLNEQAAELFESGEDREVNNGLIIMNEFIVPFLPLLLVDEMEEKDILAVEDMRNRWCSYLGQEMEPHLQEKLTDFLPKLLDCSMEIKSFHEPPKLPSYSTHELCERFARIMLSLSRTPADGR
Method in brief: as §1

USP28 = biological target: T3, USP28 (UniProt Q96RU2)
T3 sequence (whole entry): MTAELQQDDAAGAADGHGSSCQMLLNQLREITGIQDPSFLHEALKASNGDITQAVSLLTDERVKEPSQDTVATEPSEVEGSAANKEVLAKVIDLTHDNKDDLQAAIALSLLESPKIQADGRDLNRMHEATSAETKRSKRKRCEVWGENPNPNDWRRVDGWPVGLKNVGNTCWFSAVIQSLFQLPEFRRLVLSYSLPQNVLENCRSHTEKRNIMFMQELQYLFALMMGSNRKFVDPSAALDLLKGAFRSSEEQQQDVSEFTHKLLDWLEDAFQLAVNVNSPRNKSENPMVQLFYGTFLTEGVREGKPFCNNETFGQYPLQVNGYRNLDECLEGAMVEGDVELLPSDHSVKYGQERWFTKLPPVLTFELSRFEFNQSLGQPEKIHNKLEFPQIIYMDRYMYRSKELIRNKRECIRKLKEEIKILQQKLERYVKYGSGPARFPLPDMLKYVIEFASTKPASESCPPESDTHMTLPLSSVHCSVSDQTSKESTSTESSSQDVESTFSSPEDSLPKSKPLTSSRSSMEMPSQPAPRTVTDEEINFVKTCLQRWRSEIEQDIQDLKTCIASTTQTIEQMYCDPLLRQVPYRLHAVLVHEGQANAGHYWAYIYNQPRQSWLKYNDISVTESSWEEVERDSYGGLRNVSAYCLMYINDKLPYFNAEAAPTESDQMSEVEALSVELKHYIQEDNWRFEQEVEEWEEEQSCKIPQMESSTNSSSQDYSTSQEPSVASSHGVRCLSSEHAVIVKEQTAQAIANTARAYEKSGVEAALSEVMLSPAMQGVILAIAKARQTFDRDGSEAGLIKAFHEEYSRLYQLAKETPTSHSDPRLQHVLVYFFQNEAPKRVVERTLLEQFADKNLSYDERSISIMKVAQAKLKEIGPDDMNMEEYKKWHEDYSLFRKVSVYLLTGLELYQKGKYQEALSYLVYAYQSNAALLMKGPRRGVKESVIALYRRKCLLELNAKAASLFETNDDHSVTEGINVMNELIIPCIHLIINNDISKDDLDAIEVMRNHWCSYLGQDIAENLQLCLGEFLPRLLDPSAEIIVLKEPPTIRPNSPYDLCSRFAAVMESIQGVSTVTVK
Method in brief: as §1

Measured: log2 ratio of Biotin-Ahx-Ub-VS probe labelling

Chain of USP24 (Q9UPU5 whole entry): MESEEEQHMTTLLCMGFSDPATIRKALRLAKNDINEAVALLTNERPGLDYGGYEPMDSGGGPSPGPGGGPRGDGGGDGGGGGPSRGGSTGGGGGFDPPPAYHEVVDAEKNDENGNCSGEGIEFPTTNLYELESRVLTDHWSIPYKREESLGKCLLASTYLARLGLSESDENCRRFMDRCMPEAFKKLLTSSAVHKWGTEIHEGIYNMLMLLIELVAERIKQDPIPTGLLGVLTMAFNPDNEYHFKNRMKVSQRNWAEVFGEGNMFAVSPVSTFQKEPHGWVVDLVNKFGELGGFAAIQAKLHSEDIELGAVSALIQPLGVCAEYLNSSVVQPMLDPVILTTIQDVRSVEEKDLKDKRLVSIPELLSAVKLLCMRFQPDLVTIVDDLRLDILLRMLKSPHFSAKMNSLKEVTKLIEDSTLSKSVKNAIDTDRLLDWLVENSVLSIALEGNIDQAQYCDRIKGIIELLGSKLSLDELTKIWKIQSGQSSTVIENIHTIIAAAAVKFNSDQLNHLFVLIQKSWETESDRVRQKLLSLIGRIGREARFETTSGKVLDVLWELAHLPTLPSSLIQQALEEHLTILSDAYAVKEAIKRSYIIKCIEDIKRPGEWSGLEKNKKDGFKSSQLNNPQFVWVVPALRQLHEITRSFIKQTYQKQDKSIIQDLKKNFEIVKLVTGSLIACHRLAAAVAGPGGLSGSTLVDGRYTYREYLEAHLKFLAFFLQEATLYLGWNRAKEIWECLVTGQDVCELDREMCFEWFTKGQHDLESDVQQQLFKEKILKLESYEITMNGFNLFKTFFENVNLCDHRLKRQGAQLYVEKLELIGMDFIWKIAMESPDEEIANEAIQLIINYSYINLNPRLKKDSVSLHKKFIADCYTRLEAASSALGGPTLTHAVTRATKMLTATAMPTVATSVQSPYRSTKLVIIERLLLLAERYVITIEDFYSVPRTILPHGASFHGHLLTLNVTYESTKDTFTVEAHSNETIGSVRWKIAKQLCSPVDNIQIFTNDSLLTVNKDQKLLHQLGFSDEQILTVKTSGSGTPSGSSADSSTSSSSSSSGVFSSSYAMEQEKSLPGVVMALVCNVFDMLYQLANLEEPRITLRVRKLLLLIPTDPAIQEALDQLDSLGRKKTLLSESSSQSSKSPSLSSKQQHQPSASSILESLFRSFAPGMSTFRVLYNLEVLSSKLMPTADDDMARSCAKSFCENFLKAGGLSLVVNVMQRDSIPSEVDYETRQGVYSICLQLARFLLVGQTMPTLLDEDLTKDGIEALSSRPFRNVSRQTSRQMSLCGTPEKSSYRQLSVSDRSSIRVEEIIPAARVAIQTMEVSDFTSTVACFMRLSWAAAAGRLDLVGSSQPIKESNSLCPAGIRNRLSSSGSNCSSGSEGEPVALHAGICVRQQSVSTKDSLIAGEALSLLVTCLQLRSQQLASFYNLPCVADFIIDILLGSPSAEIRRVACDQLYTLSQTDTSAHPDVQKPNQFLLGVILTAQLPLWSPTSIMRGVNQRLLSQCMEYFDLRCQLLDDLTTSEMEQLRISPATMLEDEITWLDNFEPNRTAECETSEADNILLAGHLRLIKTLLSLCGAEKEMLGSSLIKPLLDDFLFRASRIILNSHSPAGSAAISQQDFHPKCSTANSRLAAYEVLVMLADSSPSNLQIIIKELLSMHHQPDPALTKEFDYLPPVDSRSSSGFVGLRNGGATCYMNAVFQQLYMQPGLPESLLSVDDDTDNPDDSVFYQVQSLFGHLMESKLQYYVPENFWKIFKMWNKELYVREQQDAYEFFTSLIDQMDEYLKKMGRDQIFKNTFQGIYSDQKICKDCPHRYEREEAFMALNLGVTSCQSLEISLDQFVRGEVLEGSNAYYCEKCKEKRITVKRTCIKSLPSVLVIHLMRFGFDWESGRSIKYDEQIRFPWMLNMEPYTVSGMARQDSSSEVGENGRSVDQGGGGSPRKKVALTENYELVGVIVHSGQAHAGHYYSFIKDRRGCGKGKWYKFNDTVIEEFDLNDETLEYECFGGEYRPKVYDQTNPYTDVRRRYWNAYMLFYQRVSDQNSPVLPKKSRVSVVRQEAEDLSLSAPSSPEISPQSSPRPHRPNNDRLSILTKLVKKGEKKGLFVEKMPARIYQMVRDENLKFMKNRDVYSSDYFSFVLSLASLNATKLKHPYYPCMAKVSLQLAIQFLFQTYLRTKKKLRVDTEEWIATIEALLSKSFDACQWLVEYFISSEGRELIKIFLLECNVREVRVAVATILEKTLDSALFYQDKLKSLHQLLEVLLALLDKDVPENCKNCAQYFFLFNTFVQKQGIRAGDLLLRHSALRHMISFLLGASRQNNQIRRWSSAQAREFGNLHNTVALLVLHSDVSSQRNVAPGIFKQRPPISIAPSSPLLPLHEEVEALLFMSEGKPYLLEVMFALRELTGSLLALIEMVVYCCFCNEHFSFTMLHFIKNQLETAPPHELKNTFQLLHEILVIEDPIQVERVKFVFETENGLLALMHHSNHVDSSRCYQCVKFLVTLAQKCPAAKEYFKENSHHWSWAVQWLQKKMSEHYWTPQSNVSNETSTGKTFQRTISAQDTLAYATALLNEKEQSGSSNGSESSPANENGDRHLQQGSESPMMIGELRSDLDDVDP

O=C(CCl)NC1CCC2(CC1)OCCO2
inactive: USP19 -0.189 | USP24 -0.301 | USP25 -0.49 | USP28 -0.665

Source: the supplement of paper PMC11732987, “Enantioselective OTUD7B fragment discovery through chemoproteomics screening and high-throughput optimisation” (Communications Chemistry, 2025)
